26 compounds from PubChem BioAssay (Tox21) can be followed below.

The nature of test [1]: qHTS assay to identify small molecule antagonists of the glucocorticoid receptor (GR) signaling pathway - cell viability counter screen (AID 720693; also: nearly all actives have a fitted effect of over 55% in size). (qHTS replaces the single test concentration by a dilution series.)
A short description of test [2]: qHTS assay for identifying genotoxic compounds that show differential cytotoxicity against isogenic chicken DT40 cell lines with known DNA damage response pathways - wild type cell line (AID 743012). Also: nearly all actives have a fitted effect of over 60% in size. Also: potency is read from the fitted curve at half-maximal effect. An outline of the steps:
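Cells (DT40 wild type, 300/well) are treated with DMSO-dissolved compounds after a ~0.5 h pre-incubation and kept 40 h at 37 C/5% CO2. Viability is then measured by CellTiter-Glo luminescence following 30 min at room temperature.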

Test [3] can be described thus: qHTS assay for identifying genotoxic compounds that show differential cytotoxicity against isogenic chicken DT40 cell lines with known DNA damage response pathways - Rev3 mutant cell line (AID 743014). Also: nearly all actives have a fitted effect of over 55% in size. Also: potency is read from the fitted curve at half-maximal effect.
The nature of test [4]: qHTS assay for identifying genotoxic compounds that show differential cytotoxicity against isogenic chicken DT40 cell lines with known DNA damage response pathways - Rad54/Ku70 mutant cell line (AID 743015). Also: nearly all actives have a fitted effect of over 60% in size. Also: potency is read from the fitted curve at half-maximal effect.
Test [5] is described as follows: qHTS assay to identify small molecule antagonists of the androgen receptor (AR) signaling pathway - cell viability counter screen (AID 743033; also: nearly all actives have a fitted effect of over 45% in size; also: potency is read from the fitted curve at half-maximal effect).
Test [6] concerns the target Androgen receptor (Homo sapiens) (UniProt P10275). The test can be described thus: qHTS assay to identify small molecule antagonists of the androgen receptor (AR) signaling pathway (AID 743035; active = well fitted inhibition curve with a large enough effect in the signal ratio in the repeat runs, not every such curve was filed as active; the % refers to the signal ratio; also: potency is read from the fitted curve at half-maximal effect). In short, it runs like this:
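Antagonism is scored as loss of R1881-driven beta-lactamase reporter expression in HEK293 cells carrying the reporter under a UAS element, after 16 h co-treatment at 37C and a 2 h room-temperature FRET substrate read.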

Test [7] has the same target. The test can be described thus: qHTS assay to identify small molecule agonists of the androgen receptor (AR) signaling pathway (AID 743036; active = well fitted activation curve with a large enough effect in the signal ratio in the repeat runs, with a control signal flat, not every such curve was filed as active; the % refers to the signal ratio). An outline of the steps: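 Agonist activity was scored by beta-lactamase reporter fluorescence in stably transfected HEK293 cells exposed to compounds for 16 h at 37C and 5% CO2. Substrate loading took 2 h at room temperature.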

Test [8] has the same target. In words: qHTS assay to identify small molecule agonists of the androgen receptor (AR) signaling pathway using the MDA cell line (AID 743040; also: nearly all actives have a fitted effect of over 20% in size). An outline of the steps: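 Human breast carcinoma MDA-kb2 reporter cells (MMTV-luc, AR/GR elements) were treated for 16 h at 37C in 0% CO2 following a 5 h settling period. Signal was quantified by ONE-Glo luminescence.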
Test [9] in a line: qHTS assay to identify small molecule antagonists of the androgen receptor (AR) signaling pathway using the MDA cell line - cell viability counter screen (AID 743041; also: nearly all actives have a fitted effect of over 45% in size; also: potency is read from the fitted curve at half-maximal effect). In short, it runs like this:
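Same-well cytotoxicity was assessed by CellTiter-Fluor in MDA-kb2 AR-luc cells after 16 h of compound treatment under R1881 agonism.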

In test [10] the target is Androgen receptor (Homo sapiens) (UniProt P10275). The test can be described thus: qHTS assay to identify small molecule antagonists of the androgen receptor (AR) signaling pathway using the MDA cell line (AID 743042; also: nearly all actives have a fitted effect of over 55% in size; also: potency is read from the fitted curve at half-maximal effect). In short, it runs like this:
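MDA-kb2 breast carcinoma cells carrying MMTV-luciferase (AR/GR responsive) were co-treated with compounds and the agonist R1881 for 16 h at 37C. Inhibition read as ONE-Glo luminescence; CellTiter-Fluor fluorescence measured in parallel for cytotoxicity.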

Where “and” joins values, the source holds several entries; their conditions need not be identical. Equal entries are not always repeated. A number with no mark means an inactive call. Results filed as inconclusive are left out. Calls of active or inactive are those of the source. Unless noted, calls follow the shape of the dose curve; as a rule, active = well fitted curve in the direction sought with a large enough effect in the repeat runs; inconclusive = weak or mixed curves; inactive = no such curve, though single readings can be large; an effect the other way counts as inactive or inconclusive.
% is scaled to controls: 0 for no effect and ±100 for the full control effect.

Sequence of Androgen receptor (Homo sapiens) (P10275 whole entry, looked up): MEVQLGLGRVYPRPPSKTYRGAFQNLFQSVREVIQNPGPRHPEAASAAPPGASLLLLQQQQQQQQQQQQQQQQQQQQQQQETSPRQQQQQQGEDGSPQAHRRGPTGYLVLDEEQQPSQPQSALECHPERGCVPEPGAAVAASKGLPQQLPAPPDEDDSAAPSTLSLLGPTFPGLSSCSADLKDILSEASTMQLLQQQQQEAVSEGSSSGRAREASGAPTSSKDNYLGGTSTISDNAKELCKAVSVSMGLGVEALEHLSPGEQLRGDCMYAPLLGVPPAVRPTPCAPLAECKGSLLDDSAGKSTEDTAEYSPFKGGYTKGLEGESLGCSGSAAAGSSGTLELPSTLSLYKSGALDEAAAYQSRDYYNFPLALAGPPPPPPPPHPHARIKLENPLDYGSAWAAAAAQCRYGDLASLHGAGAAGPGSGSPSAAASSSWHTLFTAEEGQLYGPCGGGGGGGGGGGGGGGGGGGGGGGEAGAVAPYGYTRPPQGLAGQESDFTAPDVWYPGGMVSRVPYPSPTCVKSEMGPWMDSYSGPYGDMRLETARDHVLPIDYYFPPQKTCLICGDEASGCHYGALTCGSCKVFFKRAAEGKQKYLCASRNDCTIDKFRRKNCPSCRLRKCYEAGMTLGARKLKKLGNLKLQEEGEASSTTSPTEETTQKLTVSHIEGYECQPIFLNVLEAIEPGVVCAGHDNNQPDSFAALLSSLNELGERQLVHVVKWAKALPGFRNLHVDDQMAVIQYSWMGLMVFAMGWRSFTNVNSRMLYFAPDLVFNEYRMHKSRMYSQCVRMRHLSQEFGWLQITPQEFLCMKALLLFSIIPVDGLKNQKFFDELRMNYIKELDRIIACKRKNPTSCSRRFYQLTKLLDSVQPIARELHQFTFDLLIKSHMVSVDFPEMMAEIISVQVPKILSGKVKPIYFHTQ

For `O=C(O)CNCC(=O)O`, the viability change, negative = cytotoxic in [1] is -8.93% [at 7.04 µM]; in [9], -11.9% [at 8.47 µM]. In addition, the activity change, negative = cytotoxicity in test [2] is 8.65% [at 8.52 µM]; in test [4] it was 1.1% [at 8.55 µM]; in [5], 1.48% [at 7.04 µM]. Also, in [3], the activity, negative = cytotoxicity was -2.98% [at 8.53 µM]. Besides, the results for the activity change, negative = inhibition in [6] and in test [10] were 0.788% [at 7.04 µM] and 1.72% [at 8.47 µM], respectively. The activation in test [7] was -0.671% [at 6.9 µM]. For the same compound, the activity change in test [8] was 1.91% [at 8.47 µM, stronger effect = higher value].

In the case of `OC[C@H]1O[C@@H](OCCc2ccc(O)cc2)[C@H](O)[C@@H](O)[C@@H]1O`, the Potency entry in test [1], in test [2], in test [3], in test [4], in test [5] and in [9] was “inactive” throughout.

For `NCc1ccccc1Sc1ccccc1CO`, the Potency result in test [1], in [5], in test [6], in [7], in test [8] and in test [9] was “inactive” in each case. Besides, the Potency result in [10] was “inactive”. Moreover, the figures for the Potency in [2], in test [3] and in test [4] were 21.1 µM (active), 5.96 µM (active) and 29.8 µM (active), respectively.

For `O=C1CCC(=O)O1`, the Potency result in [1], in test [2], in [3], in test [4], in test [5] and in test [9] was “inactive” throughout.

As to `O=S(=O)(Oc1ccc(Cl)cc1)c1ccccc1`, the Potency entry in [1], in [2], in [5] and in test [9] was “inactive” throughout. Moreover, the Potency in [3] is 61.1 µM (active); in test [4] it was 54.5 µM (active).

Take `CCCCCCCCCc1ccc(OCCOCCO)cc1`: the Potency result in test [1], in test [7] and in [8] was “inactive” in each case. Moreover, the Potency in test [2] is 2.37 µM (active) and 909 nM (active); in test [3], 3.76 µM (active) and 1.81 µM (active); in [4], 3.76 µM (active) and 1.81 µM (active); in test [5], 13.4 µM (active) and 8.17 µM (active); in [6], 5.35 µM (active) and 4.6 µM (active); in [9] it was 11.1 µM (active) and 5.11 µM (active). In [10], the Potency is 4.73 µM (active) and 1.44 µM (active).

On to `COC(=O)c1ccc(I)cc1S(=O)(=O)NC(=O)Nc1nc(C)nc(OC)n1`, for which the Potency result in test [1], in test [2], in [3], in test [4], in test [5] and in test [9] was “inactive” throughout.

For the compound `OCc1cc(C(O)CNCCCCCCOCCCCc2ccccc2)ccc1O` (stereo unspecified), the Potency result in test [1] was “inactive”. Further, the Potency is 3.35 µM (active) and 2.37 µM (active) in test [2]; 5.96 µM (active) and 4.73 µM (active) in test [3]; 5.31 µM (active) and 3.35 µM (active) in test [4].

Turning to `CN1CCC(N(Cc2cccs2)c2ccccc2)CC1`, the Potency entry in [1], in test [5] and in test [9] was “inactive” each time. The values for the Potency in [2], in test [3] and in test [4] were 9.44 µM (active), 11.9 µM (active) and 10.6 µM (active), respectively.

For the compound `C#C[C@]1(O)CC[C@H]2[C@@H]3CCc4cc(OC5CCCC5)ccc4[C@H]3CC[C@@]21C`, the Potency entry in test [1], in [5] and in test [9] was “inactive” in each case. Also, the results for the Potency in [2], in test [3] and in test [4] were 1.68 µM (active), 2.11 µM (active) and 5.31 µM (active), respectively.

Regarding `Cc1[nH]c(C)c(Cl)c(=O)c1Cl`, the Potency result in test [1], in test [2], in [3], in [4], in test [5] and in test [9] was “inactive” throughout.

As to `CCO[Si](CCCCl)(OCC)OCC`, the Potency result in [1], in [2], in test [3], in [4], in [5] and in test [9] was “inactive” each time.

Consider `COc1cc2nc(N(C)CCCNC(=O)C3CCCO3)nc(N)c2cc1OC` (stereo unspecified), for which the Potency result in test [1], in test [2], in [3], in test [4], in test [5] and in test [9] was “inactive” in each case.

As to `CCCCc1nc2cccnc2n1Cc1ccc(-c2ccccc2-c2nnn[nH]2)cc1`, the Potency entry in test [1], in [2], in test [3], in test [4], in test [5] and in test [9] was “inactive” in each case.

With `CC(C)(C)OCC1CO1` (stereo unspecified), the Potency result in [1], in [2], in [3], in [4], in test [5] and in [9] was “inactive” throughout.

On to `O=C(O)c1ccc(S(=O)(=O)O)cc1C(=O)O`, for which the Potency result in [1], in [2], in test [3], in test [4], in test [5] and in test [9] was “inactive” throughout.

Consider `C#Cc1cccc(Nc2ncnc3cc(OCCOC)c(OCCOC)cc23)c1`, for which the Potency entry in test [1], in test [5] and in test [9] was “inactive” throughout. For the same compound, the values for the Potency in test [2], in test [3] and in [4] were 11.9 µM (active), 21.1 µM (active) and 13.3 µM (active), respectively.

In the case of `CC1CCC(=O)C1=O` (stereo unspecified), the Potency entry in test [1], in test [2], in test [3], in [4], in test [5] and in test [9] was “inactive” each time.

As for `NC(N)=NCCC[C@H](N)C(=O)O`, the Potency result in test [1], in test [2], in [3], in test [4], in [5] and in test [9] was “inactive” each time.

Turning to `O=C(O)c1ccc(-n2nc(-c3ccccc3O)nc2-c2ccccc2O)cc1`, the Potency result in test [1], in [5] and in [9] was “inactive” each time. Moreover, the Potency in test [2] was 13.3 µM (active); in test [3], 18.8 µM (active); in test [4], 18.8 µM (active).

For `CC1OC(=O)C(C)OC1=O` (stereo unspecified), the Potency entry in test [1], in [2], in test [3], in [4], in test [5] and in test [9] was “inactive” each time.

As for `CCCCCCCCO[C@@H]1O[C@H](CO)[C@@H](O)[C@H](O)[C@H]1O`, the Potency result in test [1], in test [2], in test [3], in test [4], in test [5] and in [9] was “inactive” throughout.

For `O=C(O)c1ccccc1Cl`, the Potency result in test [1], in test [2], in test [3], in test [4], in test [5] and in test [9] was “inactive” throughout.

Turning to `C=C(C)C(=O)OCCO`, the Potency result in [1], in test [2], in test [3], in test [4], in test [5] and in test [9] was “inactive” in each case.

As for `CN(Cc1ccc(C(C)(C)C)cc1)Cc1cccc2ccccc12`, the Potency entry in test [1], in test [2], in test [3], in [4], in test [5] and in [9] was “inactive” throughout.

`CCCCc1ncc(/C=C(\Cc2cccs2)C(=O)O)n1Cc1ccc(C(=O)O)cc1`: the Potency result in test [1], in test [2], in test [3], in [4], in [5] and in [9] was “inactive” each time.
